Several values for one entry are separate records, joined by “and”; a condition that tells them apart may be missing. Equal values may be shown once. Among all 16,000 compounds or so, about 5,100 (32%) were called active. Roughly 25% stayed inconclusive and do not appear here. The list shows a part of the results. A number with no mark means an inactive call. The call rests on the fitted dose curve; in most records, active means well fitted curve in the direction sought with a large enough effect; inconclusive means small, poorly fitted or top-dose-only effect, or effect the other way; inactive means no such curve, though single readings can be large or run the other way.
On the % scale 0 is the no-effect control and ±100 the full control effect.

The test deals with Cytochrome P450 3A4 (Homo sapiens) (UniProt P08684). The test can be described thus: Cytochrome panel assay with activity outcomes. The conditions noted are these: recombinant CYP, pro-luciferin dealkylation, luminescence, p450-cyp3a4; series mostly up to 57.1 µM.
Cytochrome P450 3A4 (Homo sapiens), sequence (P08684 whole entry, looked up): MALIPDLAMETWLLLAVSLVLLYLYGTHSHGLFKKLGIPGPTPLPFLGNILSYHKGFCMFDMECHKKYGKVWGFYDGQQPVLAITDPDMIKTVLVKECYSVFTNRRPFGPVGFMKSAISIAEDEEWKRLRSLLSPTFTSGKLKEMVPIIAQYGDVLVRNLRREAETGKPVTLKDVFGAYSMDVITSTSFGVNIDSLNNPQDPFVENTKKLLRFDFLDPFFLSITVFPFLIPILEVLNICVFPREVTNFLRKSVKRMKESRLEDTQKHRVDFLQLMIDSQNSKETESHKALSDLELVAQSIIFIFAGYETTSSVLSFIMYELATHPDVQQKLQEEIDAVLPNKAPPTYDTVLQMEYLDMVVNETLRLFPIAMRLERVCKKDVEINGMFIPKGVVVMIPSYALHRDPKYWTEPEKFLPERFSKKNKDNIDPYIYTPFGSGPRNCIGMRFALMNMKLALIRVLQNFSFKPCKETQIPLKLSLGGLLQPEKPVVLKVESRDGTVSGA
`CC(Oc1ccc(O)cc1)(P(=O)(O)O)P(=O)(O)O`: the AC50 (commonly the concentration at which the activity in the assay is half-maximal) is “inactive”.

In the case of `CC(C)=CC(=O)Nc1nnc(C(C)C)s1`, the activity, negative = inhibition is 15.7% [at 2.29 µM].

For `CN(C)/C=N/c1ncc(C(=O)c2ccc3ccccc3c2)s1`, the AC50 entry is “inactive”.

With `CC(C)(C)c1ccc(OC(=O)Cn2c(C(F)(F)F)nc3ccccc32)cc1`, the AC50 result was “inactive”.

For `Cc1nc2ccc(S(=O)(=O)NC(CC(C)C)C(=O)O)cc2s1` (stereo not drawn), the activity, negative = inhibition was -3.56% [at 2.29 µM].

Take `Cc1nc(S(=O)(=O)N2CCOCC2)c(C#N)c(C)c1Cl`: the AC50 result is “inactive”.

Consider `C#CCOC(=O)NC(/C=C/CCCC)c1ccccc1` (stereo not drawn), for which the concentration at half-maximal activity (AC50) is 12.6 µM (active).

In the case of `O=C(O)C1C2CCC(C2)C1C(=O)NCc1ccco1` (stereo not drawn), the AC50 result is “inactive”.

With `CN(Cc1ccco1)c1ncnc2ccc(-c3ccc4c(c3)OCO4)cc12`, the AC50 was 2.51 µM (active).

Turning to `COc1ccc(-n2c(=O)c(C)nc3cnc(Oc4ccccc4)nc32)cc1`, the AC50 was 15.8 µM (active).

With `CC(=O)Nc1ccc(Nc2ncc([N+](=O)[O-])c(Nc3ccc(NC(C)=O)cc3)n2)cc1`, the AC50 is 6.31 µM (active).

With `O=C(c1csnn1)N1CCC2(CC1)CCN(c1ccccn1)CC2`, the AC50 result was “inactive”.

As to `OC(Cc1nc2ccccc2[nH]1)c1ccccc1Cl` (stereo not drawn), the AC50 is 10 µM (active).

As for `Cc1cccc(-n2c(Cn3nc(C)c([N+](=O)[O-])c3C)n[nH]c2=S)c1`, the activity, negative = inhibition is -17% [at 2.29 µM].

In the case of `CN1CCN(c2cc(-c3ccc(N(C)C)cc3)ncn2)CC1`, the AC50 entry was “inactive”.

As to `Cc1ccnc(NS(=O)(=O)c2ccc(N=[N+]=[N-])cc2)n1`, the activity, negative = inhibition is 1.05% [at 11.4 µM].

For the compound `Cn1cccc1C(=O)N1CCC[C@@]2(CCN(Cc3ccc(C#N)cc3)C2)C1`, the AC50 is 12.6 µM (active).

Take `CCc1nnc(NC(=O)C2CCN(C(=O)NC3CCCCC3)CC2)s1`: the AC50 entry is “inactive”.

With `CCOC(=O)c1cc(C(=O)OCC)cc(-n2cc(O)c(C(=O)OCC)n2)c1`, the AC50 entry was “inactive”.

As to `CCCN(CCC)CCCNC(=O)c1ccc2c(c1)N(CC)C(=O)c1ccccc1S2=O` (stereo not drawn), the AC50 result is “inactive”.

Turning to `C[C@@H](C(=O)Nc1ccc2ccccc2c1)[C@H]1C[C@]1(C)[C@H](NC(=O)c1cnccn1)c1ccccc1`, the AC50 is 0.631 µM (active).

Consider `CN(C)C(=O)c1ccc(-c2nc(NCc3cccnc3)c3ccccc3n2)cc1`, for which the AC50 was 12.6 µM (active).

Consider `CN1CCN(c2ncc3nc(-c4cc(F)cc(F)c4)c(=O)n(CCc4ccccc4)c3n2)CC1`, for which the AC50 was 25.1 µM (active).

Take `CC(C)(C)C(=O)NC(=C(Cl)Cl)P(=O)(O)O`: the AC50 entry is “inactive”.

For the compound `Cc1ccccc1N1CCN(S(=O)(=O)C[C@@]23CC[C@H](C[C@H]2NC(=O)[C@@H](N)CCS(C)(=O)=O)C3(C)C)CC1`, the AC50 is 3.16 µM (active).

`CC(C)C(C(=O)NCC1CCCO1)N(Cc1ccco1)C(=O)CNS(=O)(=O)c1ccc(F)cc1` (stereo not drawn): the AC50 is 5.01 µM (active).

For the compound `Nc1c2c(nc3ccccc13)CCCC2`, the AC50 entry was “inactive”.

Take `O=S(=O)(c1ccccc1)N1CCC2(CCCN(c3ccccc3)C2)CC1`: the AC50 is 3.98 µM (active).

`CCCCN1C(=O)C(NC(=O)C2CC2)(C(F)(F)F)C2=C1CC(C)(C)CC2=O` (stereo not drawn): the activity, negative = inhibition is 5.27% [at 2.29 µM].

On to `COc1cccc(/C=N/NC(=O)C(=O)NCc2cccnc2)c1`, for which the activity, negative = inhibition was -8.44% [at 2.29 µM].

In the case of `Cc1ccc(Cl)cc1-n1c(=O)cc(N2CC(C)OC(C)C2)[nH]c1=O` (stereo not drawn), the AC50 result is “inactive”.

On to `Cc1ccc(C)c(Nc2nc3nonc3nc2N2CCOCC2)c1`, for which the activity, negative = inhibition is -12.1% [at 2.29 µM].

For the compound `O=C(C1CCN(S(=O)(=O)c2cccc3nsnc23)CC1)N1CCN(c2ccccc2F)CC1`, the AC50 entry is “inactive”.

As to `N=C1SCC(=O)N1c1nc(-c2ccccc2)cs1`, the activity, negative = inhibition is 0.753% [at 2.29 µM].

Take `CN(C)CCCNc1c(C(=O)O)cnc2c1cnn2C`: the AC50 entry is “inactive”.

Regarding `CSc1ccccc1NC(=O)CSCc1ccc(C)cc1`, the activity, negative = inhibition was -20% [at 11.4 µM].

Take `CCCCC(=O)Nc1cc(OCC)c(NC(=O)c2ccccc2[N+](=O)[O-])cc1OCC`: the concentration at half-maximal activity (AC50) was 7.08 µM (active).

For the compound `CCNC(=O)NC1(C(=O)Nc2ccc3c(c2)OCCO3)CCCCC1`, the AC50 result was “inactive”.

Consider `O=C(NCCCN1CCCCCC1)C1CC(=O)N(CCc2ccccc2)C1` (stereo not drawn), for which the AC50 result was “inactive”.

Turning to `O=S(=O)(c1ccc(Br)cc1)N1CCN(S(=O)(=O)c2ccc(Br)cc2)CC1`, the activity, negative = inhibition was 0.222% [at 11.4 µM].

As for `Cc1cnc(CNc2ncnc3ccc(-c4cccc(NS(C)(=O)=O)c4)cc23)cn1`, the AC50 was 12.6 µM (active).

As to `O=C(O)[C@H](CCc1ccccn1)c1ccccc1`, the activity, negative = inhibition was 0.483% [at 11.4 µM].

In the case of `COC(=O)c1sccc1NC(=O)c1cc(-c2ccc(C)cc2C)nc2ccccc12`, the AC50 was 7.08 µM (active).

In the case of `FC(F)Sc1ccc(N=C2NN=C(c3ccc4c(c3)OCCO4)CS2)cc1`, the AC50 is 12.6 µM (active).

In the case of `COc1ccc(S(=O)(=O)N2CCN(CC(=O)Nc3cc(OC)cc(OC)c3)CC2)cc1`, the AC50 is 3.98 µM (active).

As for `Cc1c(NC(=O)CCCOc2ccccc2)cccc1[N+](=O)[O-]`, the AC50 is 14.1 µM (active).

Take `O=C1C(Cc2ccccc2)C(c2ccccc2)N1c1ccccc1` (stereo not drawn): the AC50 entry was “inactive”.

For the compound `COc1ccccc1-c1cc(NCc2ccccc2)ncn1`, the AC50 result was “inactive”.

`Cc1cc(C)c(NC(=O)C(C)Sc2nnc(-c3ccco3)n2-c2ccccc2)c(C)c1` (stereo not drawn): the AC50 is 3.55 µM (active).

Consider `Cc1ccccc1-c1nccc(NCc2cccs2)n1`, for which the AC50 was 2 µM (active).

In the case of `CCOC(=O)c1c(C)c(C(=O)N2CCCCCC2)c(C)n1C`, the AC50 was 7.94 µM (active).

Consider `O=C(Cc1ccc(Br)cc1)Nc1ccccc1Sc1ccccc1`, for which the AC50 was 6.31 µM (active).

Consider `CCOc1ccc(NC(=S)N(Cc2ccc(N(C)C)cc2)Cc2ccco2)cc1`, for which the AC50 was 7.08 µM (active).

As for `CCOC(=O)CCN1C(=O)[C@H]2[C@@H]3[C@H](O)[C@H](O)CC(=O)[C@H]3CC[C@H]2C1=O`, the activity, negative = inhibition was -4.78% [at 11.4 µM] and -14.8% [at 11.4 µM].

As to `Fc1ccc(-c2ccnc3nc(N4CCOCC4)nn23)cc1`, the AC50 entry was “inactive”.

On to `O=[N+]([O-])c1ccc(/C=N/Nc2cc(Cl)nc(-c3ccccc3)n2)cc1`, for which the AC50 result was “inactive”.

`COc1ccc(CNc2ncncc2-c2cccnc2)c(OC)c1`: the AC50 is 0.501 µM (active).

For `COC(=O)N1CCC2(CCN(C(=O)NC(C)C)CC2)CC1`, the AC50 result is “inactive”.

The record behind these values is PubChem BioAssay AID1851 (National Center for Advancing Translational Sciences (NCATS), 2009).
